Data as given in PubChem BioAssay (NCATS).
Inconclusive results are not listed. A call without a number means that no potency is given here. Unmarked numbers belong to inactive results. Calls of active or inactive are those of the source. The call rests on the fitted dose curve; in most records, active means well fitted cell-killing curve with a large enough effect; inconclusive means small, poorly fitted or top-dose-only effect, or effect the other way; inactive means no such curve, though single readings can be large or run the other way.

Experiments:
[1] = Viability qHTS for spleen associated tyrosine kinase inhibitor (SYKi) naive MV4-11 cells (AID 1963823); further: nearly all actives have a fitted effect of over 40% in size
Summary of the method: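 Read-out: CellTiter-Glo luminescence. Exposure: 72 hr, 37 C, 5% CO2, 95% humidity. Cells: MV4-11 without SYK inhibitor history, 500/well, qHTS format.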

[2] = Viability qHTS for spleen associated tyrosine kinase inhibitor (SYKi) drug resistant MV4-11 cells (AID 1963824); further: nearly all actives have a fitted effect of over 35% in size
Summary of the method: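 SYK inhibitor-resistant MV4-11 AML cells, 500 per well, added to predispensed compounds and incubated 72 hr at 37 C, 5% CO2. Viability measured by CellTiter-Glo luminescence after 10 min at room temperature.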
Potency means the concentration at half of the fitted maximal effect.

SMILES	Potency [1]	Potency [2]	viability (% of control) [1]	viability, % of control [2]
Cc1cc(Nc2nn(-c3ccccc3)c(=O)c3ccccc23)n[nH]1	146 nM (active)	461 nM (active)		
CC1(C)CC[C@]2(C(=O)O[C@@H]3O[C@H](CO)[C@@H](O)[C@H](O)[C@H]3O)CC[C@]3(C)C(=CCC4[C@@]5(C)CC[C@H](O[C@@H]6O[C@H](C(=O)O)[C@@H](O[C@@H]7O[C@H](CO)[C@@H](O)[C@H](O)[C@H]7O)[C@H](O)[C@H]6O)C(C)(C)C5CC[C@]43C)C2C1 (stereo partly drawn)			78.7% [at 9.25 µM]	88% [at 9.25 µM]
COC(=O)C[C@@H]1C(C(=O)O)=CO[C@@H](O[C@@H]2O[C@H](CO)[C@@H](O)[C@H](O)[C@H]2O)/C1=C\COC(=O)/C=C\c1ccccc1	inactive	inactive		
CC(=O)C1=C(O)C=C2Oc3c(C(C)=O)c(O)c(C)c(O)c3[C@]2(C)C1=O	inactive	inactive		
CCOc1ncc(S(=O)(=O)N2CCN(CC)CC2)cc1-c1nc2c(CC)n(CCOC)nc2c(=O)[nH]1	inactive	inactive		
COC(=O)[C@]1(C)CCC[C@@]2(C)[C@@H]3CC[C@@H]4C[C@@]3(CC[C@@H]21)C[C@H]4C(=O)O	inactive	inactive		
C[N+]1(C)[C@@H]2CC[C@H]1CC(OC(=O)C(O)c1ccccc1)C2 (stereo partly drawn)	inactive	inactive		
CC1(CO)CCCC2(C)C1C(OC(=O)c1ccccc1)C=C1C(=O)OCC12O (stereo not drawn)	1800 nM (active)	1610 nM (active)		
CC(=O)OC/C(=C/C(=O)O)CC[C@@H]1C(C)=CC(=O)[C@@H]2C(C)(C)CCC[C@@]12C	inactive	inactive		
